Inconclusive results are not listed. Calls of active or inactive are those of the source. Calls follow the shape of the dose curve; as a rule, active = well fitted cell-killing curve with a large enough effect; inconclusive = small, poorly fitted or top-dose-only effect, or effect the other way; inactive = no such curve, though single readings can be large or run the other way.
Potency is read from the fitted curve at half-maximal effect.

The assay relates to HeLa. Briefly: Confirmatory qHTS for gynecologic anti-cancer compounds from libraries of approved drugs and bioactive compounds. Also: nearly all actives have a fitted effect of over 55% in size. The note with it: gynecologic cancer cell panel viability, ATPlite luminescence, 48 h; series mostly up to 57.6 µM. The method in brief:
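Cells (1,000/well) plated 16 h, then exposed 48 h at 37 °C to 11 concentrations (1:3) from 57.5 uM to 0.977 nM. Viability by ATPlite luminescence after 15 min; IC50 derived, with HEK 293T used for selectivity index.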
Background: qHTS replaces the single test concentration by a dilution series.
`OCCNC1CCCc2c1[nH]c1ccc(-c3ccccc3)cc21` (configuration not stated): the Potency is 1.93 µM (active). Regarding `S=c1nc[nH]c2nc[nH]c12`, the Potency was 3.43 µM (active). The same measure for `CCc1c2c(nc3ccc(OC(=O)N4CCC(N5CCCCC5)CC4)cc13)-c1cc3c(c(=O)n1C2)COC(=O)[C@]3(O)CC`: “inactive”. Under `COc1c(C)c2c(c(O)c1C/C=C(\C)CCC(=O)OCCN1CCOCC1)C(=O)OC2` stands 2.43 µM (active); under `CC[C@]1(O)C[C@@H]2CN(CCc3c([nH]c4ccccc34)[C@@](C(=O)OC)(c3cc4c(cc3OC)N(C)[C@H]3[C@@](O)(C(=O)OC)[C@H](OC(C)=O)[C@]5(CC)C=CCN6CC[C@]43[C@@H]65)C2)C1`, 0.122 µM (active). The same measure for `CNC(=O)c1nn(C)c2c1C(C)(C)Cc1cnc(Nc3ccc(N4CCN(C)CC4)cc3)nc1-2`: 1.53 µM (active); for `CCn1cc(-c2ccnc3[nH]c(-c4cccc(CN(C)C)c4)cc23)c(-c2ccc(NC(=O)N(C)C)cc2)n1`: 2.98 µM (active). With `O=C(O)c1ccc(Nc2ncc3c(n2)-c2ccc(Cl)cc2C(c2c(F)cccc2F)=NC3)cc1`, the Potency was 7.69 µM (active). Under `CC[C@]1(O)C[C@H]2CN(CCc3c([nH]c4ccccc34)[C@@](C(=O)OC)(c3cc4c(cc3OC)N(C=O)[C@H]3[C@@](O)(C(=O)OC)[C@H](OC(C)=O)[C@]5(CC)C=CCN6CC[C@]43[C@@H]65)C2)C1` stands 0.273 µM (active); under `CC(=O)NCC(=O)N1C2CCC1c1cc(Nc3ncc(C(F)(F)F)c(NC4CCC4)n3)ccc12` (configuration not stated), 1.09 µM (active). As for `CC[C@@]1(O)C(=O)OCc2c1cc1n(c2=O)Cc2c-1nc1ccccc1c2/C=N/OC(C)(C)C`, the Potency is 7.69 µM (active). For the compound `CCCS(=O)c1ccc2nc(NC(=O)OC)[nH]c2c1` (configuration not stated), the Potency is 24.3 µM (active).

With `CN1CCCC(n2nc(Cc3ccc(Cl)cc3)c3ccccc3c2=O)CC1` (configuration not stated), the Potency result was “inactive”. Regarding `Cc1ccc(C(=O)Nc2ccc(Oc3cc4cnn(C)c4cc3-c3cn[nH]c3)c(F)c2)c(=O)n1-c1ccc(F)cc1`, the Potency is 8.63 µM (active). As to `CCN1CCN(Cc2ccc(-c3cc4c(NC(C)c5ccccc5)ncnc4[nH]3)cc2)CC1` (configuration not stated), the Potency is 30.6 µM (active). Under `NC1(c2ccc(-c3nc4ccn5c(=O)[nH]nc5c4cc3-c3ccccc3)cc2)CCC1` stands “inactive”; under `CCN1CCN(Cc2ccc(Nc3ncc(F)c(-c4cc(F)c5nc(C)n(C(C)C)c5c4)n3)nc2)CC1`, 17.2 µM (active); under `O=C(c1ccc(/C=C/c2n[nH]c3ccccc23)cc1)N1CCNCC1`, 3.43 µM (active). As to `CCCC(Nc1nc(-c2ccc(NC(=O)NCC)c(OC)c2)ncc1C)c1cccnc1` (configuration not stated), the Potency was 0.153 µM (active). Under `NC(=O)c1cnc(-c2ccc(C3(N)CCC3)cc2)c(-c2ccccc2)c1` stands 30.6 µM (active); under `O=C(Nc1cn[nH]c1-c1nc2ccc(CN3CCOCC3)cc2[nH]1)NC1CC1`, 0.0432 µM (active). For `COc1cc2c(Oc3ccc(-c4cnc(Nc5ccc(F)cc5)n(C)c4=O)cc3F)ccnc2cc1OCCCN1CCOCC1`, the Potency is 21.7 µM (active). Turning to `CC(Oc1cc(-n2cnc3ccc(CN4CCN(C)CC4)cc32)sc1C(N)=O)c1ccccc1C(F)(F)F` (configuration not stated), the Potency was 2.43 µM (active). The same measure for `O=C(c1ccc(F)c(F)c1Nc1ccc(I)cc1F)N1CC(O)([C@@H]2CCCCN2)C1`: 21.7 µM (active).

With `CCc1cccc(CC)c1NC(=O)N1Cc2[nH]nc(NC(=O)c3ccc(N4CCN(C)CC4)cc3)c2C1`, the Potency was 1.53 µM (active). Under `CC(C)CC(=O)Nc1n[nH]c2c1CN(C(=O)C1CCN(C)CC1)C2(C)C` stands 3.43 µM (active).

As to `Cn1cc(-c2ccc3ncc(Cc4ccc5ncccc5c4)n3n2)cn1`, the Potency entry was “inactive”. On to `Cc1cc(SCc2sc(-c3ccc(C(F)(F)F)cc3)nc2C)ccc1OCC(=O)O`, for which the Potency result was “inactive”. As for `CCN(CC)CCCC(C)Nc1ccnc2cc(Cl)ccc12` (configuration not stated), the Potency entry was “inactive”. Under `CCCCN(CCCC)C(=O)CN1C[C@H](c2ccc3c(c2)OCO3)[C@@H](C(=O)O)[C@@H]1c1ccc(OC)cc1` stands “inactive”; under `Cc1cc(CN2CCN(c3c(Br)cnc4nc(-c5ccc(N6CCN(C)CC6)cc5)[nH]c34)CC2)no1`, 3.06 µM (active); under `COCCOc1nc(-c2ccc(Cl)c(Cl)c2)n(-c2ccc(NC(=O)CCl)cc2)n1`, 24.3 µM (active). The same measure for `CN(C)c1ccc(-c2nc3ncc(Cl)c(N4CCN(CC(=O)Nc5nccs5)CC4)c3[nH]2)cc1`: 2.37 µM (active); for `Cn1cnc2c(F)c(Nc3ccc(Br)cc3F)c(C(=O)NOCCO)cc21`: “inactive”. On to `Cc1cc(Nc2cc(N3CCN(C)CC3)nc(Sc3ccc(NC(=O)C4CC4)cc3)n2)n[nH]1`, for which the Potency is 1.09 µM (active). Under `Cn1cc(-c2[nH]c3cc(NC(=O)[C@H](N)C4CCCCC4)cc4c3c2C=NNC4=O)cn1` stands 1.72 µM (active). Under `CC(C)Oc1ccc2c(=O)c(-c3ccccc3)coc2c1` stands 21.7 µM (active).

The values are drawn from PubChem BioAssay AID1345085 (National Center for Advancing Translational Sciences (NCATS), 2018).
